Shown are actives, neighbours in structure and some others; about 2.3% of the full set was active somewhere.
Abeta rescue – qHTS for compounds that reverse cellular toxicity of Amyloid beta (A-beta) peptide in yeast: Primary Screen; yeast expressing A-beta42, growth rescue, OD600, 48 h; response scale: 0% DMSO, 100% iron-clioquinol control; Potency, µM (doses to about 46.1 µM), usual class: activators; 0.063% of 410,000 active; AID 1347071, 2019; also: nearly all actives have a fitted effect of over 55% in size
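Growth rescue measured by 600 nm absorbance after 48 h yeast culture at 30 C with compound. Values normalized between DMSO and an equimolar ferric chloride plus clioquinol control.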
FUS suppressor – qHTS for Suppressors of FUS Proteinopathy: Primary screen using FUS-linked yeast assay; S. cerevisiae FUS-expressing, growth rescue, OD600, 24 h; Potency, µM (highest dose often 76.6 µM), hits mostly activators; 0.24% of 390,000 active; AID 1347120, 2019; also: nearly all actives have a fitted effect of over 55% in size
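S. cerevisiae expressing FUS from galactose induction served as the toxicity model. Growth after 24hr at 30C, read as absorbance at 600 nm, indicates suppression of toxicity; compounds dosed at several concentrations.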
MmCpn inh – Inhibitors of TCP-1 ring complex (TRiC) of Methanococcus maripaludis (MmCpn): qHTS | Chaperonin Mm-Cpn (Methanococcus maripaludis) | purified Mm-Cpn ATPase, ADP Transcreener TR-FRET | Potency, µM (highest dose often 76.9 µM), most hits filed as inhibitors | 0.031% of 330,000 active | AID 504842, 2011; also: nearly all actives have a fitted effect of over 80% in size
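ATPase read-out: TR-FRET ADP immunoassay (anti-ADP Eu cryptate vs ADP-d2), ex 320 nm, em 590/665 nm; signal drops as ADP forms. Enzyme 25 nM, ATP 10 uM, 30 min at 37°C after 10 min compound preincubation.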
aSyn rescue – qHTS of alpha-syn Inhibitors. 0.14% of 370,000 active. Yeast expressing alpha-synuclein, growth rescue, BacTiter-Glo, 24 h. Potency, µM (doses to about 46.1 µM), actives largely listed as activators; also: nearly all actives have a fitted effect of over 65% in size
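Readout is rescue of growth in alpha-synuclein-expressing yeast, so inhibitors of toxicity appear as activators. Growth after 24 hr at 30 deg C in galactose medium is quantified by luminescence.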
CCT chaperon mod – High-Throughput Screening for Modulators of Cytosolic Chaperonin Activity; 0.3% of 360,000 active; purified chaperonin ATPase assay, HTRF ADP detection, 30 min; activity change, % (no concentration beside the values), hits read low; in the data active = activity change below about -30%
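ATPase activity: ADP formed was measured by HTRF Transcreener (665/615 nm ratio) after 30 min at 37 deg C with 10 uM ATP. Compounds screened at one 76 uM concentration against 40 or 20 nM TRiC in Tris pH 7.4/KCl/MgCl2/DTT buffer.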
TDP43 rescue – qHTS of TDP-43 Inhibitors. 1.8% of 410,000 active. TDP-43 expressing yeast growth rescue, BacTiter-Glo, 24 h. AID 652104, 2013. Potency, µM (highest dose often 46.1 µM), most hits filed as activators; also: nearly all actives have a fitted effect of over 50% in size
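Galactose-induced TDP-43 yeast, OD600=0.02, compound pinned; 24 hr, 30 deg C; BacTiter-Glo luminescence for growth. Inhibitors of TDP-43 toxicity read as activators.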
Large screens that a line does not name were inactive. Unless noted, calls follow the shape of the dose curve; as a rule, active = well fitted curve in the direction sought with a large enough effect; inconclusive = small, poorly fitted or top-dose-only effect, or another doubt; inactive = no such curve, though single readings can be large; an effect the other way counts as inactive or inconclusive.

CCOC(=O)c1cccc(NC(=O)c2cn(-c3cccc(OC)c3)c(=O)c3ccccc23)c1	none (no result: MmCpn inh, aSyn rescue, CCT chaperon mod)
N/C(Cc1ccc(Cl)cc1Cl)=N\OC(=O)Cc1ccc(Cl)cc1	TDP43 rescue 1.3µM
Cc1ccc(S(=O)(=O)n2nc(-c3ccco3)nc2NCc2ccc(N(C)C)cc2)cc1	FUS suppressor inconclusive (no result: MmCpn inh, aSyn rescue, CCT chaperon mod)
CC(=O)CC[C@H]1CC[C@]2(CCCN(C(=O)c3ccccc3)C2)O1	none (no result: Abeta rescue, MmCpn inh, aSyn rescue, CCT chaperon mod, TDP43 rescue)
CCCn1c2ccccc2c2cnn(CC(=O)NCCOC)c(=O)c21	aSyn rescue 3.5µM
N#Cc1nc(-c2ccc(OCc3ccc(Cl)cc3)cc2)oc1NCc1cccnc1	none
CCOC(=O)CSC1=NC(=O)/C(=C\c2ccc(OC(C)=O)cc2)S1	none
CC(C)(C)Cc1c(-c2ccc(Cl)cc2)nc2ccc(Br)cn12	TDP43 rescue 35µM (no result: MmCpn inh)
O=C(COC(=O)/C=C/c1ccc(Cl)cc1Cl)NCC1CCCO1 (configuration not stated)	TDP43 rescue 20µM
COc1ccc(/C(N)=N/OC(=O)Cc2cccs2)cc1	TDP43 rescue inconclusive
CCOC(=O)c1ccc(NC(=O)c2oc3c(c2C)-c2nn(Cc4ccccc4Cl)cc2CC3)cc1	FUS suppressor inconclusive, TDP43 rescue inconclusive (no result: MmCpn inh, aSyn rescue, CCT chaperon mod)
COc1ccc(CNS(=O)(=O)CC2NCc3cc(OC)ccc32)cc1 (configuration not stated)	none (no result: Abeta rescue, MmCpn inh, aSyn rescue, CCT chaperon mod, TDP43 rescue)
CCOc1cc(C2NN=C(c3ccccc3)S2)ccc1OCc1ccccc1Cl (configuration not stated)	TDP43 rescue 10µM
COc1ccc(-c2nnc(NC(=O)C(C)C)o2)cc1	CCT chaperon mod -39, TDP43 rescue inconclusive
CCN1CCN(C(=S)NC(=O)c2cccs2)CC1	none
Cc1c(C(=O)OC(C)C(=O)N(C)Cc2ccccc2)oc2ccccc12 (configuration not stated)	TDP43 rescue 35.5µM
COc1ccc(NC(=O)C2Cc3c(-c4ccccc4Oc4ccccc4)ccnc3O2)cc1OC (configuration not stated)	FUS suppressor inconclusive, TDP43 rescue 11µM (no result: MmCpn inh)
COc1ccccc1-c1cc2ccccc2[nH]1	TDP43 rescue 16µM
c1ccc(CC2CCN(c3nc4ccccc4n4nnnc34)CC2)cc1	CCT chaperon mod -32
COc1cc(-c2cc3nc(NCCc4ccncc4)ccn3n2)cc(OC)c1OC	none (no result: MmCpn inh)
N#Cc1nc(-c2ccc(OCc3ccccc3)cc2)oc1NCc1cccnc1	CCT chaperon mod -36
N#Cc1c(N)nc2c(c1-c1ccc3c(c1)OCO3)CCc1ccccc1-2	TDP43 rescue 32µM
CNC(=O)c1ccc2nc(-c3ccco3)c(-c3ccco3)nc2c1	none (no result: Abeta rescue, FUS suppressor, MmCpn inh, CCT chaperon mod, TDP43 rescue)
COc1cccc(CNC(=O)CN2CCCc3ccccc32)c1	none (no result: Abeta rescue, MmCpn inh, aSyn rescue, CCT chaperon mod, TDP43 rescue)
COC(=O)[C@]12CCCCC=C1N(Cc1ccc(Cl)cc1Cl)C(=O)[C@H](CC(=O)N1CCCCC1)C2	FUS suppressor inconclusive, TDP43 rescue inconclusive (no result: MmCpn inh)
COc1ccc2ccccc2c1/C=N/Nc1cccc(C(=O)O)c1	TDP43 rescue 20µM
COc1cccc(C(=O)Nc2nnc(-c3cccs3)o2)c1	Abeta rescue inconclusive
Cc1nn(-c2cccc(C(F)(F)F)c2)c(Cl)c1/C=N/Nc1cccc(C(=O)O)c1	TDP43 rescue inconclusive
CCn1nc(C(=O)Nc2ccc(S(=O)(=O)Nc3nccs3)cc2)c2ccccc2c1=O	FUS suppressor 25.1µM

Bioassay records as filed in PubChem.
